Eleven molecules from PubChem BioAssay (NCATS) can be followed below.

This is one part of the list. Inconclusive results are not listed. The source made the active and inactive calls. Calls follow the shape of the dose curve; as a rule, active = well fitted inhibition curve with a large enough effect; inconclusive = small, poorly fitted or top-dose-only effect; inactive = no such curve, though single readings can be large or run the other way.

This experiment in a line: qHTS screen for small molecules that inhibit ELG1-dependent DNA repair: Hit Confirmation in Cell-Based Luciferin Assay (AID 624247). Particulars: cell-free firefly luciferase luminescence counter-screen, ViewLux; series mostly up to 46.1 µM. From the text: Cancer cells divide rapidly compared to normal cells in the body. During cell division, cancer cells need to duplicate their genome by DNA replication. The failure of genome duplication leads to cancer cells' death. Therefore, inhibitors of DNA replication could specifically kill cancer cells. Based on this concept, many chemotherapeutic agents were developed and have been used to treat cancer patients. However, there are a limited number of agents available in the clinical setting, and some of those that do exist have low efficacy and severe side effects. Therefore, if we can find the compounds that effectively block DNA replication either by directly damaging DNA or by inhibiting other cellular mechanisms, the options for cancer treatment will be broadened. With this in mind, we developed a quantitative high-throughput ELG1-luciferase reporter gene assay. Small molecules that specifically block ELG1 function in response to DNA damage can be identified by monitoring the suppression of luciferase activity. Since ELG1 defines a pathway for repairing DNA damage, agents blocking ELG1 function can be used to sensitize cancer cells to chemotherapeutic agents whose mechanism of action involves the induction of DNA damage. NIH Molecular Libraries Probe Production Network [MLPCN] NIH Chemical Genomics Center [NCGC] MLPCN Grant: R03 MH092164 Assay Provider: Kyungjae Myung, NHGRI, NIH
3 µL of substrate reagent will be pipetted into each well in 1536-well white, solid-bottom plates using a FRD dispenser, followed by addition of 23 nL of DMSO or compounds by pintool. After compound addition, 1 µL of luciferase will be added into the wells. The plates will be read in a ViewLux CCD-based plate reader.
For `CCOC(=O)c1cccc(NC(=O)C2CCN(c3ncnc4c3nc3n4CCCCC3)CC2)c1`, the molecule was called inactive.
As for `CC(=O)N1CCc2cc(Br)cc(S(=O)(=O)CCC(=O)Nc3c(C)n(C)n(-c4ccccc4)c3=O)c21`, the call was inactive.
Consider `COc1ccc(NC(C)=O)cc1NC(=O)CN1CCN(C2c3ccccc3-c3ccccc32)CC1`, for which the molecule was called inactive.
In the case of `Cc1ccccc1NC(=O)CSc1nc2ccc(Nc3nc(N4CCOCC4)nc(N4CCOCC4)n3)cc2s1`, the molecule was classed as inactive.
`Cc1ccc(OCC(=O)Nc2ccc(-c3nc4ncccc4o3)cc2)cc1`: the molecule was classed as inactive.
Turning to `COc1ccc(NC(=O)c2sc3nc(C)nc(N4CCN(c5ccccn5)CC4)c3c2C)c(OC)c1`, the molecule was called inactive.
The entry for `O=C(Nn1c(SCc2ccc([N+](=O)[O-])cc2)nc2ccccc2c1=O)c1ccc(F)cc1` is “inactive”; for `COc1ccc(CSc2nc(N3CCOCC3)c3c(c2C#N)CC(C)(C)OC3)cc1` it is “inactive”.
Regarding `Cc1ccc(Nc2nc(N3CCOCC3)nc(N3CCOCC3)n2)cc1Cl`, the molecule was called inactive.
As to `O=C(C1CCCN(S(=O)(=O)c2ccccc2)C1)N1CCN(c2ccc(F)cc2)CC1` (stereo unspecified), the result was inactive.
Consider `CS(=O)c1ccc(/C=C2\C=Cc3ccccc32)cc1` (stereo unspecified), for which the molecule was called inactive.
